The text below walks through data of PubChem BioAssay AID588335 (The Scripps Research Institute Molecular Screening Center, 2011).

Usually inhibition stands for the relative decrease from the control value, in per cent.

Molecules are shown by their SMILES. Among all 360,000 compounds or so, about 4,500 (1.2%) were called active. The full list was thinned out, with actives kept by preference. A number with no mark means an inactive call. Rule as the data show it: active = inhibition above about 30%; inactive = the rest.

The nature of this experiment: inhibition of GDH and TPI enzymes – biochemical, absorbance, full deck, artefact control for M. tuberculosis FBA inhibitor project, primary screen (AID 588335).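 Also: 0% = DMSO wells and 100% = wells lacking the enzyme.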 Particulars: GDH-TPI coupled enzyme counterscreen, NADH absorbance; at 4.8 µM; hits give high values. (In general: Counterscreens check selectivity or assay interference.)
For `CC(C)OCCCNC(=O)CNC(=O)c1cccs1`, the inhibition was 3.27%.

Take `CCCCSc1[nH]c(=O)c(C(=O)OCC)cc1C#N`: the inhibition is 36.1% (active).

As to `CCc1nnc(NS(=O)(=O)c2ccc(NC(=S)NC(=O)/C=C/c3cccs3)cc2)s1`, the inhibition was 32.2% (active).

Turning to `CCSc1nc2sc3c(c2c(=O)n1-c1ccc(C)cc1)CCN(C)C3`, the inhibition was 30.7% (active).

For `COc1ccc(Cl)cc1C=CC=NNC(=O)c1ccncc1`, the inhibition was 50% (active).

`Cc1ccc(OCCCC(=O)Nc2ccc(S(=O)(=O)Nc3cc(C)nc(C)n3)cc2)cc1`: the inhibition is -1.42%.

`COc1ccc(CCNS(=O)(=O)c2cc3c(cc2C)NC(=O)CO3)cc1OC`: the inhibition is -4.31%.

Consider `Cc1ccc(C(=O)COC(=O)CCCC(=O)NC2CCCCC2)cc1[N+](=O)[O-]`, for which the inhibition is -3%.

`Cc1ccc(/C=N/NC(=S)NC2CCCCC2)o1`: the inhibition is 32.4% (active).

For `Cc1ccnc(NC(=O)c2ccc(Cl)c([N+](=O)[O-])c2)c1`, the inhibition is 8.28%.

Take `COc1ccc(/C=N/Nc2ncnc3sc4c(c23)CCCC4)cc1O`: the inhibition is 34.2% (active).

Consider `O=C1C=C(c2ccnc3cc(Cl)ccc23)C[C@@H](c2ccc3c(c2)OCO3)C1`, for which the inhibition was 1.34%.

As for `Cc1ccc(C(=O)N/C(=C\c2cn(C)c3ccccc23)C(=O)N2CCN(C)CC2)cc1`, the inhibition was 18.5%.

As to `CCOC(=O)c1cc(C)nc(S(C)(=O)=O)c1C#N`, the inhibition is -4.82%.

For `Cc1cc(N2CCN(c3ccc(F)cc3)CC2)n2ncnc2n1`, the inhibition was -5.36%.

In the case of `O=C(NCC(=O)N1CCCCCCC1)c1ccccc1Cl`, the inhibition is 9.24%.

As to `COCCCN1C(=O)C(=O)/C(=C(/O)c2ccc(S(=O)(=O)N3CCOCC3)cc2)C1c1ccc(F)cc1` (stereo not given), the inhibition is 31% (active).

As for `Cc1nnc(NC(=O)CCC(=O)N2CCC(C)CC2)s1`, the inhibition is -8.68%.

Regarding `CC(N=Cc1nc(-c2ccccc2)oc1O)c1ccccc1` (stereo not given), the inhibition is 46.8% (active).

Turning to `O=C(COC(=O)c1ccc(O)cc1O)c1ccc2c(c1)OCCO2`, the inhibition is -0.63%.

As for `CC(C)CC1(C(=O)NCc2ccccn2)C=CCN1C(=O)c1ccccc1` (stereo not given), the inhibition was 1.72%.

On to `CCC(CC)C(=O)Nc1cccc(C(=O)N2CCCC2)c1`, for which the inhibition was 2.12%.

As to `COC(=O)c1cc(NC(=O)CC2C(=O)NCCN2C(=O)c2ccc(F)cc2)cc(C(=O)OC)c1` (stereo not given), the inhibition is 3.86%.

As to `COc1ccc(C2=NS(=O)(=O)N(C)C(C(=O)NC(C)c3ccccc3)=C2)cc1` (stereo not given), the inhibition was 23.1%.

`COCCN(CCOC)S(=O)(=O)c1ccc(/C(O)=C(\C#N)c2nc3ccccc3[nH]2)cc1`: the inhibition is 42.7% (active).

Consider `COc1ccc(C2NCCCC2c2ccccc2)cc1` (stereo not given), for which the inhibition is -3.45%.

Consider `NC(N)=NCCCc1cn(CC(=O)N2CCNCC2)nn1`, for which the inhibition was 1.79%.

Take `NC(=S)NN=Cc1ccc(OC(=O)COc2cc(Cl)c(Cl)cc2Cl)cn1`: the inhibition was 49.8% (active).

For the compound `COc1cc(/C=N/NC(=O)Nc2ccccc2)ccc1OCCOc1ccccc1C`, the inhibition is 18.8%.

Take `O=C(O)c1ccc2c(=O)n3c(nc2c1)/C(=C/c1ccc(Cl)c([N+](=O)[O-])c1)CC3`: the inhibition is -3.69%.

Take `CCC(=O)Nc1c(S(=O)(=O)c2ccccc2)c2nc3ccccc3nc2n1Cc1ccccc1`: the inhibition is 27%.

As for `COc1ccc(OC)c(/C=C/C(=O)c2ccc3c(c2)OCO3)c1`, the inhibition was 7.32%.

For `CN1CCC(=NNC(=O)CN(c2cccc(Cl)c2)S(C)(=O)=O)CC1`, the inhibition was 3.59%.

As for `COc1cc(S(=O)(=O)N2CCN(C(=O)C3CC3)CC2)ccc1NC(C)=O`, the inhibition is 7.35%.

As for `Cc1cc(=O)oc(C)c1C(=O)NCc1ccc(F)cc1`, the inhibition is 16.2%.

With `Cc1ccccc1CCNC(=O)C1CCC(=O)N(Cc2ccc(Cl)cc2)C1` (stereo not given), the inhibition is -2.1%.

With `Cc1ccc(C(=O)O)cc1N1C(=O)CCCC1=O`, the inhibition is 2.24%.

In the case of `Cc1ccc2oc(=O)c3cnn(CC(=O)N(Cc4ccco4)C4CCCCC4)c3c2c1`, the inhibition was 0%.

In the case of `CC(=O)c1cnc(-c2ccccc2)s1`, the inhibition was 10.1%.

Turning to `O=C(Nc1ccccc1F)c1cc(S(=O)(=O)N2CCCCC2)cs1`, the inhibition was -3.77%.

For the compound `O=C(Cc1ccccc1)Nc1cccc(C(=O)N/N=C/c2ccco2)c1`, the inhibition is 12.2%.

As for `CCOc1ccccc1/C=N/Nc1nc2ccccc2o1`, the inhibition is 8.78%.

As to `C/C(=N\NC(=O)c1cccc(N2CCCC2=O)c1)c1ccc(N)cc1`, the inhibition was 5.43%.

With `COc1ccccc1/C=C/C(=O)NC(=S)N1CCOCC1`, the inhibition was 18.2%.

As to `CCN(CC)CCNc1nc(-c2ccc(OC(F)F)cc2)c(C)s1`, the inhibition was 2.11%.

As for `COc1ccc2nc(NC(=O)c3ccc(Br)s3)sc2c1`, the inhibition was 32.7% (active).

Take `CC(C=Cc1ccccc1)=NNS(=O)(=O)c1ccc([N+](=O)[O-])cc1`: the inhibition was 25.4%.

`CCOC(=O)c1sc(NC(=O)C2CSC3(C)CCC(=O)N23)nc1C` (stereo not given): the inhibition is 4.14%.

Consider `COc1ccc(-c2c(-c3cc(OC)cc(OC)c3)n(C)c3ccc(-c4ccn[nH]4)cc23)cc1`, for which the inhibition was 10.2%.

With `O=c1[nH]c(=S)n(C2CC2)c(O)c1/C=N/N1CCOCC1`, the inhibition was 16.2%.

With `COC(=O)c1sc2[nH]c(=S)n(N)c(=O)c2c1C`, the inhibition is 31.6% (active).

On to `CC(=O)N1C(C)c2ccccc2C(C)(C)CC12CCCCC2` (stereo not given), for which the inhibition is 4.51%.

Regarding `COCCCNC(=S)N(Cc1ccccc1)Cc1ccc(F)cc1`, the inhibition is -5.1%.

For `C/C(=N\NS(=O)(=O)c1cccc([N+](=O)[O-])c1)c1cc2ccccc2o1`, the inhibition was 22.8%.

In the case of `CCC1=C(OC(=O)N(CC)CC)N2C(=O)OC(=NCC3CC3)[C@]2(C)[C@H]2C1=CC[C@H]1C(=O)N(CC(=O)OC)C(=O)[C@H]12`, the inhibition was 9.36%.

Regarding `CC(/C=N/NC(=O)c1cc(-c2ccc3ccccc3c2)n[nH]1)=C\c1ccco1`, the inhibition was 17%.

As to `CCOC(=O)c1sc(NC(=O)c2ccncc2)nc1C`, the inhibition is 39.2% (active).

Turning to `O=C(OCCN1C(=O)c2ccccc2C1=O)[C@@H]1CC(O)CN1S(=O)(=O)c1ccccc1[N+](=O)[O-]` (stereo not given in full), the inhibition is 3.16%.

For `COc1cc(/C=N/NC(=O)c2cc(-c3ccccc3C)nc3ccccc23)cc(OC)c1O`, the inhibition was 76.5% (active).

For the compound `CCCCn1c(O)c(N=NC(=O)Cn2c(C(F)(F)F)nc3ccccc32)c2ccccc21`, the inhibition was -14.8%.

As for `O=C(Nc1nnc(Cc2ccc(Cl)cc2)s1)c1ccncc1`, the inhibition was 16.2%.

Take `Nc1nnn(CC(=O)N/N=C/c2ccccc2)n1`: the inhibition was 10.1%.

With `N#Cc1c(-c2ccccc2)nc(SCc2cccc(C(F)(F)F)c2)[nH]c1=O`, the inhibition is -3.35%.

Regarding `Cc1c(-c2nn(C)c(=O)c3ccccc23)oc2ccc(F)cc2c1=O`, the inhibition was 18%.

On to `CSCC[C@H](NC(=O)OC(C)(C)C)C(=O)N/N=C/c1cc2ccc(C)cc2nc1Cl`, for which the inhibition is 14.8%.

`COc1ccc(/C=N/NC(=O)c2ccc3c(c2)OCCO3)c(OC)c1`: the inhibition is 35.4% (active).

On to `O=C(C[C@H]1C(=O)N(c2ccc(F)c(F)c2)C[C@@H]1Cc1ccccc1)Nc1ccccc1`, for which the inhibition is -1.2%.

Regarding `CC1CCCCC1NC(=O)COC(=O)Cc1ccc(Br)cc1` (stereo not given), the inhibition was 0.32%.

In the case of `CCN1C(=O)[C@H]2[C@@H](c3ccc(SC4CCCCC4)c(OC)c3)N[C@@](Cc3ccccc3)(C(=O)OC)[C@H]2C1=O`, the inhibition was 9.48%.

Take `Cc1ccc(S(=O)(=O)N2CCCC2CO)cc1` (stereo not given): the inhibition was -4.78%.

On to `O=C(C1CCCO1)N1CCC(c2nc3ccccc3[nH]2)CC1` (stereo not given), for which the inhibition is -7.92%.

As to `COc1ccc(CCNC(=S)N2CCN(S(=O)(=O)c3ccc(F)cc3)CC2)cc1`, the inhibition is 1.03%.

As for `COc1ccc(C(=O)N2CCN(c3ncccn3)CC2)cc1S(=O)(=O)N1CCOCC1`, the inhibition is 3.64%.

On to `C/C(=N\Nc1cccc(C(=O)O)c1)c1ccc2c(c1)Nc1ccccc1S2`, for which the inhibition is 7.28%.

For the compound `O=C(Nc1ccc(OCC(=O)N2CCOCC2)cc1)c1cc(F)c(F)cc1Cl`, the inhibition is 6.18%.

`CCOC(=O)c1cc2cc(C)ccc2[nH]1`: the inhibition was 8.07%.

Turning to `Cc1c(Cl)c([N+](=O)[O-])nn1Cc1ccc(C(=O)N/N=C\c2cc(Cl)ccc2O)o1`, the inhibition was 4.27%.

With `COc1ccccc1/C=C/C=N/NC(=O)CN1CCN(Cc2ccccc2)CC1`, the inhibition is 49.7% (active).

`Cc1cc([N+](=O)[O-])c(-c2ccc(/C=N/n3cnnc3)o2)cc1Cl`: the inhibition is 34.8% (active).

As for `CC(=O)C1=C(C)NC2=C(C(=O)CC(C)(C)C2)C1C` (stereo not given), the inhibition was 0.31%.

Consider `CN(CCC1CCOCC1)Cc1cn[nH]c1-c1ccc(-c2ccccc2)cc1`, for which the inhibition was 13%.

As to `COC(=O)Cn1c(=NC(=O)CSCC(=O)Nc2cc(C)on2)sc2ccccc21`, the inhibition is 3.99%.

For the compound `CC(=O)N[C@@H](C)C(=O)N1CCC(n2nccc2NC(=O)CCCc2ccccc2)CC1`, the inhibition was 8.3%.

For the compound `Cc1csc(Nc2ccc(Cl)cc2)[n+]1-c1ccc(Cl)cc1`, the inhibition is 2.24%.

Consider `O=C(NCc1nnc(SCC(=O)N2CCCc3ccccc32)o1)c1ccccc1F`, for which the inhibition is 11.2%.

Regarding `O=C(Cc1ccccc1)Nc1ccc(NC(=O)c2cccnc2)cc1`, the inhibition is -3.47%.

Regarding `CS(=O)(=O)N1CCCC(C(=O)N2CCOCC2)C1` (stereo not given), the inhibition was 5.31%.

As to `CC(=O)C1=C(O)C(=O)N(c2ccc(S(N)(=O)=O)cc2)C1c1ccccc1F` (stereo not given), the inhibition is 32.2% (active).

As for `NCCCCCC(=O)N/N=C/c1ccc2nccnc2c1`, the inhibition is 26.5%.

For the compound `O=C(CSc1nc(-c2ccco2)cc(C(F)(F)F)n1)N1CCc2ccccc2C1`, the inhibition was 10.9%.
